Compounds without any hit were thinned out: in the full panel of roughly 83,000, 20% have a hit.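 In brief: 96-well plates, 48 h treatment, single concentration, percent growth endpoint.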 A number with no mark means an inactive call. Calls of active or inactive are those of the source. The calls were made as follows: active = growth percent below 10; inactive = the rest.
Assays:
Assay in all cases: NCI-60 one-dose screen, 48 h (100 = growth as untreated, 0 = no growth, -100 = all killed)
NCI-H322M lung = details: 10 µM unless noted
HOP-62 NSCLC = details: 10 µM unless noted
HOP-92 NSCLC = details: 10 µM unless noted
SNB-19 CNS = details: 10 µM unless noted
TK-10 renal = details: 10 µM unless noted
CCRF-CEM leukemia = details: 10 µM unless noted
SR leukemia = details: 10 µM
RPMI-8226 leukemia = details: 10 µM unless noted
SK-OV-3 ovarian = details: 10 µM unless noted
IGROV1 ovarian = details: 10 µM
HS 578T breast = details: 10 µM unless noted
T-47D breast = details: 10 µM unless noted
BT-549 breast = details: 10 µM
MCF7 breast = details: 10 µM unless noted
U251 CNS = details: 10 µM unless noted
EKVX NSCLC = details: 10 µM unless noted
NCI-H522 lung = details: 10 µM unless noted
HCC-2998 colon = details: 10 µM unless noted

## CC(CC(C#N)(c1ccccc1)c1ccccc1)N1CCOCC1 (stereo not drawn)
NCI-H322M lung
  growth: 107%
HOP-62 NSCLC
  growth: 97.6%
HOP-92 NSCLC
  growth: 83.5%
SNB-19 CNS
  growth: 92.2%
TK-10 renal
  growth: 105%
CCRF-CEM leukemia
  growth: 99.5%
SR leukemia
  growth: 84.3%
RPMI-8226 leukemia
  growth: 103%
SK-OV-3 ovarian
  growth: 109%
IGROV1 ovarian
  growth: 102%
HS 578T breast
  growth: 111%
T-47D breast
  growth: 90%
BT-549 breast
  growth: 111%
MCF7 breast
  growth: 122%

## CC(=O)N(C)C1=Nc2ccc(Cl)cc2C(c2ccccc2)=[N+]([O-])C1
NCI-H322M lung
  growth: 82.6%
HOP-62 NSCLC
  growth: 96.3%
HOP-92 NSCLC
  growth: 92.5%
U251 CNS
  growth: 111%
EKVX NSCLC
  growth: 115%
TK-10 renal
  growth: 102%
CCRF-CEM leukemia
  growth: 125%
SR leukemia
  growth: 86.1%
RPMI-8226 leukemia
  growth: 113%
SK-OV-3 ovarian
  growth: 102%
IGROV1 ovarian
  growth: 106%
HS 578T breast
  growth: 111%
T-47D breast
  growth: 94.9%
BT-549 breast
  growth: 106%
MCF7 breast
  growth: 104%

## Oc1ccc(Br)cc1CN1CCN(Cc2ccc(Cl)cc2)CC1
NCI-H322M lung
  growth: 103%
HOP-62 NSCLC
  growth: 57.6%
HOP-92 NSCLC
  growth: 24.8%
NCI-H522 lung
  growth: -84.4% (active)
SNB-19 CNS
  growth: 87.8%
U251 CNS
  growth: 48.9%
TK-10 renal
  growth: 106%
CCRF-CEM leukemia
  growth: 26.7%
SR leukemia
  growth: 22.7%
RPMI-8226 leukemia
  growth: 16.7%
SK-OV-3 ovarian
  growth: 101%
HS 578T breast
  growth: 80.9%
T-47D breast
  growth: 65.1%
BT-549 breast
  growth: 86.3%
MCF7 breast
  growth: 34.5%

## COc1cc(CNCCc2ccc(Cl)cc2)cc(OC)c1O
NCI-H322M lung
  growth: 78.9%
HOP-62 NSCLC
  growth: 83.3%
HOP-92 NSCLC
  growth: 60.6%
NCI-H522 lung
  growth: 16.1%
SNB-19 CNS
  growth: 75.6%
TK-10 renal
  growth: 79.6%
CCRF-CEM leukemia
  growth: 46.9%
SR leukemia
  growth: 14.5%
SK-OV-3 ovarian
  growth: 82.7%
IGROV1 ovarian
  growth: 81.3%
HS 578T breast
  growth: 62.6%
BT-549 breast
  growth: 71.8%
MCF7 breast
  growth: 63.7%
HCC-2998 colon
  growth: 83.2%

— PubChem BioAssay (NCI)
